Where “and” joins values, the source holds several entries; their conditions need not be identical. Equal values may be shown once. Compounds without any hit were thinned out: in the full panel of roughly 83,000, 20% have a hit.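 Interpretation: 100, growth as untreated; towards 0, rising growth inhibition; 0, no net growth; 0 to -100, cell death. Compounds scoring below 10 were considered active.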 Calls of active or inactive are those of the source.

The values that follow come from PubChem BioAssay (NCI).

The assay concerns HL-60(TB) leukemia. Put plainly: NCI-60 one-dose screen, 48 h (100 = growth as untreated, 0 = no growth, -100 = all killed). The following applies: 10 µM unless noted.
For the compound `NS(=O)(=O)c1ccc(N=Nc2c(O)n(CC(=O)Nc3ccccc3Br)c3ccccc23)cc1`, the growth was 76.6% (inactive).

Consider `COc1cc2c(c(OC)c1OC)C(=O)CC(c1cccc(NC(=O)[C@@H](N)CC(C)C)c1)O2` (stereo partly drawn), for which the growth was 96.6% (inactive).

With `Cc1ccc(C(=O)CSc2nnc(-c3c[nH]c4ccccc34)n2-c2ccccc2)cc1`, the growth is 43.3% (inactive).

For `Cc1cc2nc3c4ccccc4n(CC4=NCCN4)c3nc2cc1C`, the growth is -55.6% (active).

In the case of `CC1(C)CC(=O)C2=C(C1)OC(N)=C(c1nc3ccccc3[nH]1)C2c1ccc(Cl)cc1` (stereo not drawn), the growth was 22% (inactive) and 106% (inactive).

Consider `COc1ccc2[nH]cc(/C=N/Nc3ccc(Br)cn3)c2c1`, for which the growth was 5.34% (active).

As to `COc1c(F)ccc(C(=O)Nc2ccc3nc(NC(=O)C4CCCN(S(=O)(=O)C5CC5)C4)sc3c2)c1F` (stereo not drawn), the growth is 32.4% (inactive).

For the compound `O=C(Nc1ccc(F)cc1)Nc1nc2ccc([N+](=O)[O-])cc2s1`, the growth is -11.5% (active).

In the case of `O=C(CNc1nc(-c2ccccc2)cs1)Nc1ccc(Br)cc1`, the growth was -40.4% (active).

For the compound `COc1ccc(-c2nc(Nc3ccccc3S(N)(=O)=O)c3ccccc3n2)cc1`, the growth was 88.5% (inactive).

For the compound `CN1CCN(c2ccc3c4c(cccc24)C(=O)N(c2cccc(-c4nn(-c5ccccc5)cc4-c4nc5ccccc5s4)c2)C3=O)CC1`, the growth was 102% (inactive).

As for `Cc1cccc(-c2nc(Nc3ccc(C)c(S(N)(=O)=O)c3)c3ccccc3n2)c1`, the growth is 26% (inactive).

Turning to `COc1ccc(C2=Nc3c(N)nc(N)nc3NC(c3ccc(Oc4nc(Nc5ccc(F)cc5)nc(N(C)C)n4)c(OC)c3)C2)cc1` (stereo not drawn), the growth is 32.6% (inactive).
